Results filed as inconclusive are left out. Active and inactive are the calls of the source. Calls come from the whole dose curve; as a rule, active = well fitted inhibition curve with a large enough effect; inconclusive = small, poorly fitted or top-dose-only effect; inactive = no such curve, though single readings can be large or run the other way.
Each compound was assayed on Zika virus NS2B-NS3 protease (unlinked complex) (assay: Primary screen GU Rhodamine qHTS for Zika virus inhibitors: Unlinked NS2B-NS3 protease assay (AID 1347159; note: nearly all actives have a fitted effect of over 60% in size)). Settings: Recombinant ZIKV NS2B-NS3 protease, Rhodamine110 substrate fluorescence; series mostly up to 107 µM.
Summary of the method: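 A qHTS format was used, with compound concentrations ranging up to 114 microM. Each compound was preincubated with 25 nM NS2B-NS3 protease, and the substrate was then added at 1.5 microM. Curves were fitted with a 4-parameter Hill model.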
With `COc1ccc(C(=O)Nc2ncc(-c3ccc(C(=O)O)cc3)s2)cc1` the Potency was 28.2 µM (active).
In the case of `CC1CCC23COC(=O)C2=CC(O)CC3C1(C)CCC1=CC(O)OC1=O` (centres undefined), the Potency is reported as 8.91 µM (active).
`C=C[C@]1(C)C=C2CCC3C(C)(CCC[C@@]3(C)C(=O)O)C2CC1` (some centres undefined) was tested, and the Potency was 12.6 µM (active).
With `C=CC(=O)N1CCN(C(=O)CNc2cc(I)c(Cl)cc2O)CC1` the Potency was “inactive”.
`CC(C)(C)CCN1C[C@@H]2C(CNC(=O)c3cc(Cl)cc(Cl)c3)[C@@H]2C1` (some centres undefined) was tested, and the Potency was “inactive”.
`NC(=O)c1csc(C2OC(CO)C(O)C2O)n1` (centres undefined) was tested, and the Potency was “inactive”.
With `Cc1cc(=O)oc2c(C=O)c(O)ccc12` the Potency was 79.4 µM (active).
With `CCc1cc(CN2CC(C(=O)O)C2)sc1-c1noc(-c2ccc(Oc3ccccc3)cc2)n1` the Potency was 3.98 µM (active).
In the case of `CC(Oc1cc(-n2cnc3ccc(CN4CCN(C)CC4)cc32)sc1C(N)=O)c1ccccc1C(F)(F)F` (centres undefined), the Potency is reported as “inactive”.
For `CC(C)C(N)C(=O)OCCOCn1cnc2c(=O)[nH]c(N)nc21` (centres undefined), the Potency was “inactive”.
For `CCC(C)/C=C(C)/C=C/c1cc2c(cn1)C(=O)C(C)(OC(C)=O)C(O)=C2Cl` (centres undefined), the Potency was 10 µM (active).
`CC1=C(/C=C/C(C)=C\C=C\C(C)=C/C(=O)O)C(C)(C)CCC1` was tested, and the Potency was 20 µM (active).
In the case of `Cc1ccc(NC(=O)Nc2cc(C(F)(F)F)ccc2F)cc1Nc1ccc2c(c1)NC(=O)/C2=C\c1ccc[nH]1`, the Potency is reported as 39.8 µM (active).
For `CC(C)CC(=O)OC1OC=C(CO[C@@H]2O[C@H](CO)[C@@H](O)[C@H](O)[C@H]2O)C2CC(O)C(O)(CO)C12` (some centres undefined), the Potency was “inactive”.
`C[C@@H]1CC[C@@]2(OC1)O[C@H]1C[C@H]3[C@@H]4CC=C5C[C@@H](O)CC[C@]5(C)[C@H]4CC[C@]3(C)[C@H]1[C@@H]2C` was tested, and the Potency was “inactive”.
With `COc1ccc(-c2cnc(-c3cccc4c3-c3ccccc3C4=O)o2)cc1` the Potency was “inactive”.
For `CC(C)CC1NC(=O)C2CC3(O)c4ccccc4NC3N2C1=O` (centres undefined), the Potency was “inactive”.
For `C/C(=C\C=C\C(C)C1CCC2(C)C3CCC4C(C)(C)C(=O)CCC45CC35CCC12C)C(=O)O` (centres undefined), the Potency was 4.47 µM (active).
For `Cc1ccc(C)c(OCCn2cc(C(=O)O)c3ccccc32)c1`, the Potency was 39.8 µM (active).
With `CC(=O)c1c(O)cc(O[C@@H]2O[C@H](CO)[C@@H](O)[C@H](O)[C@H]2O)cc1O` the Potency was 31.6 µM (active).
With `CCOc1cc(CC(=O)NC(CC(C)C)c2ccccc2N2CCCCC2)ccc1C(=O)O` (centres undefined) the Potency was 20 µM (active).
With `CC1(O)CCCC2(C)C1CCC13CC(CO)C(CCC12)C3` (centres undefined) the Potency was “inactive”.
In the case of `Cc1[nH]c2ccccc2c1C1=C(NCCc2ccc(F)cc2)C(=O)N(C)C1=O`, the Potency is reported as “inactive”.
For `CC(=O)O[C@@H]1[C@@H](CO)O[C@@](CO)(O[C@H]2O[C@H](COC(=O)/C=C/c3ccccc3)[C@@H](O)[C@H](O)[C@H]2O)[C@H]1O`, the Potency was “inactive”.
`CC(C)c1cc2c(c(O)c1O)[C@@]13CCCC(C)(C)[C@@H]1[C@H](OC3=O)C2=O` was tested, and the Potency was 8.91 µM (active).
`COc1cc2c3c(cc4ccccc4c3c1O)NC2=O` was tested, and the Potency was 22.4 µM (active).
In the case of `C=C1C(=O)OC2CC3(C)C(CC12)C(C)=CC(O)C3OC(C)=O` (centres undefined), the Potency is reported as 25.1 µM (active).
In the case of `CC[C@H](C)[C@H](NC(=O)[C@H]([C@@H](C)CC)N(C)C(C)=O)C(=O)N[C@H](C(=O)N[C@@H](CC(C)C)C(=O)[C@@]1(C)CO1)[C@@H](C)O`, the Potency is reported as “inactive”.
`CC(C)=CCC/C(C)=C/Cc1ccc(O)c(C2OC(=O)c3cc(C(=O)O)cc(O)c32)c1O` (centres undefined) was tested, and the Potency was 2.24 µM (active).
With `COc1ccc(CNC(=O)c2cc(-c3cncc(C)c3)ncc2-c2nccs2)nc1OC` the Potency was “inactive”.
`C/C=C/C=C/C=C/C(=O)OC1C=C(C=O)C(O)(C(=O)O)C2(C)CCCC(C)(C)C12` (centres undefined) was tested, and the Potency was 8.91 µM (active).
With `O=C(O)CC1CCC(c2ccc(-c3ccc4nc(C(=O)NCc5ccc(OC(F)(F)F)cc5)cn4c3)cc2)CC1` (centres undefined) the Potency was 2.51 µM (active).
For `C[C@@H]1CC[C@]2(C(=O)O[C@@H]3O[C@H](CO)[C@@H](O)[C@H](O)[C@H]3O)CC[C@]3(C)C(=CCC4[C@@]5(C)C[C@@H](O)[C@H](O)[C@@](C)(C(=O)O[C@H]6[C@H](O)C[C@@]7(C)C(CC[C@]8(C)C7CC=C7[C@H]9[C@](C(=O)O[C@@H]%10O[C@H](CO)[C@@H](O)[C@H](O)[C@H]%10O)(CC[C@@H](C)[C@@]9(C)O)CC[C@]78C)[C@@]6(CO)C(=O)O)C5CC[C@]43C)[C@@H]2[C@]1(C)O` (some centres undefined), the activity change, negative = inhibition was -16.4% [at 19.1 µM] (inactive).
For `CCCC1(c2ccccc2)NC(=O)N(CC(=O)N(C)Cc2c(F)cccc2Cl)C1=O` (centres undefined), the Potency was “inactive”.
In the case of `CC1(C)CC[C@]2(C(=O)O[C@@H]3O[C@H](CO)[C@@H](O)[C@H](O)[C@H]3O)CC[C@]3(C)C(=CCC4[C@@]5(C)C[C@@H](O)[C@H](O)[C@@](C)(CO)C5CC[C@]43C)C2[C@@H]1O` (some centres undefined), the Potency is reported as 10 µM (active).
In the case of `CC(=O)OCC1(O)CCC2C(COC3OC(CO)C(O)C(O)C3OC(=O)/C=C/c3ccc(O)cc3)=COC(OC(=O)CC(C)C)C21` (centres undefined), the Potency is reported as “inactive”.
`Cc1noc(-c2ccc(-c3ccc(CC(=O)O)cc3)cc2)c1NC(=O)O[C@H](C)c1ccccc1` was tested, and the Potency was 14.1 µM (active).
With `Nc1nccn2c(C3CCC(C(=O)O)CC3)nc(-c3cc4cccc(Cl)c4[nH]3)c12` (centres undefined) the Potency was 25.1 µM (active).
With `Cc1ccc(C(=O)Nc2noc3ccccc23)cc1` the Potency was “inactive”.

From PubChem BioAssay (NCATS)
% is set by controls: 0 for no effect and ±100 for the full control effect; potency is the fitted concentration of half-maximal effect.
